For 14 molecules, growth results are on record in PubChem BioAssay (NCI).

Molecules are shown by their SMILES. Compounds without any hit were thinned out: in the full panel of roughly 83,000, 20% have a hit.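 Compound tested at a single concentration for 48 hours in 96-well plates; a percent growth value below 10 was scored as active.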 A number with no mark means an inactive call. Calls of active or inactive are those of the source.

Among the test systems are HCT-15 colon; HT29 colon; SNB-75 CNS; SNB-19 CNS; U251 CNS; PC-3 prostate; SK-MEL-5 melanoma; UACC-62 melanoma; LOX IMVI melanoma; SK-MEL-28 melanoma.
What all share (assay): NCI-60 one-dose screen, 48 h (100 = growth as untreated, 0 = no growth, -100 = all killed)
Holding throughout (conditions): 10 µM unless noted

Regarding `CC1CCc2c(sc(NC(=O)CSc3nnc4ccccn34)c2C(N)=O)C1` (stereo not given), the growth in the assay with HCT-15 colon is 106%; in the assay on HT29 colon, 117%; with SNB-75 CNS, 104%; in the assay on SNB-19 CNS, 115%; in the assay with U251 CNS, 108%; in the assay with PC-3 prostate, 106%. The growth in the assay on SK-MEL-5 melanoma was 99.3%; in the assay on UACC-62 melanoma it was 101%; with LOX IMVI melanoma it was 90.5%; with SK-MEL-28 melanoma it was 137%.

For `COc1cc(-c2n[nH]nc2-c2ccc3c(c2)OCCO3)cc(OC)c1OC`, the growth with HCT-15 colon is 6.81% (active); in the assay with HT29 colon, -12.7% (active); in the assay with SNB-75 CNS, 25.4%; in the assay on SNB-19 CNS, 42.6%; in the assay with U251 CNS, -27.3% (active); in the assay with PC-3 prostate, 16.5%. Further, the growth in the assay on SK-MEL-5 melanoma is -39.5% (active); in the assay on UACC-62 melanoma it was 27%; in the assay on LOX IMVI melanoma, 15.2%; in the assay with SK-MEL-28 melanoma, 38.9%.

Regarding `COC(=O)CCCCCCN=Cc1c(O)c(O)c(C(C)C)c2cc(C)c(-c3c(C)cc4c(C(C)C)c(O)c(O)c(C=NCCCCCCC(=O)OC)c4c3O)c(O)c12`, the growth with HCT-15 colon was 13.1%; in the assay on HT29 colon, 6.88% (active); with SNB-75 CNS, 59.4%; with SNB-19 CNS, 17.6%; with U251 CNS it was 11.5%; in the assay on PC-3 prostate it was 16%. Moreover, the growth is 43.4% with SK-MEL-5 melanoma, 17.7% in the assay with UACC-62 melanoma, 21.4% with LOX IMVI melanoma and 36.1% with SK-MEL-28 melanoma.

As to `O=C(CNC1CCCCC1)Nc1ccc(-c2nc3ccccc3s2)cc1`, the growth was 62.9% with HCT-15 colon; 62.3% with HT29 colon; 67.3% in the assay on SNB-75 CNS; 91% with SNB-19 CNS; 65.1% with U251 CNS; 79.7% in the assay on PC-3 prostate. Also, the growth was 90.8% in the assay on SK-MEL-5 melanoma, 96.2% in the assay on UACC-62 melanoma, 73.9% with LOX IMVI melanoma and 95.2% in the assay with SK-MEL-28 melanoma.

On to `c1ccc2nc(-c3ccc4ccccc4n3)ccc2c1`, for which the growth in the assay on HCT-15 colon was 104%; in the assay on HT29 colon it was 105%; in the assay with SNB-75 CNS, 85.6%; in the assay with SNB-19 CNS it was 105%; in the assay on U251 CNS, 95.8%; in the assay on PC-3 prostate, 84.5%. Also, the growth in the assay on SK-MEL-5 melanoma is 88.9%; in the assay with UACC-62 melanoma, 97%; in the assay with LOX IMVI melanoma, 92.2%; in the assay with SK-MEL-28 melanoma it was 106%.

As for `COc1cc(OC)c(C(=O)/C=C/c2cccc(C#N)c2)c(OC)c1`, the growth with HCT-15 colon is 3.28% (active); in the assay on HT29 colon it was 8.61% (active); in the assay with SNB-75 CNS, 17.3%; with SNB-19 CNS, 14.8%; with U251 CNS, 8.67% (active); in the assay on PC-3 prostate, 32.1%. For the same molecule, the growth with SK-MEL-5 melanoma is 7.71% (active); in the assay on UACC-62 melanoma it was 10.9%; in the assay on LOX IMVI melanoma, -6.01% (active); with SK-MEL-28 melanoma, 34.4%.

On to `O=c1c2cccc3c(Nc4ccc(F)cc4)ccc(c32)c2nc3ccccc3n12`, for which the growth with HCT-15 colon is 71.1%; in the assay on HT29 colon, 92.6%; in the assay on SNB-75 CNS, 70.8%; with SNB-19 CNS it was 77.6%; in the assay on U251 CNS, 92%; in the assay with PC-3 prostate, 77.2%. The growth was 70.4% in the assay on SK-MEL-5 melanoma, 67.8% with UACC-62 melanoma, 83.6% in the assay with LOX IMVI melanoma and 103% with SK-MEL-28 melanoma.

For the molecule `CCCCOc1nc2c(C)cccc2cc1C1CNC(=O)c2ccccc2N1` (stereo not given), the growth in the assay with HCT-15 colon is 43.4%; with HT29 colon, 61.4%; with SNB-75 CNS, 56.6%; in the assay on SNB-19 CNS, 47%; in the assay with U251 CNS, 63.7%; with PC-3 prostate, 40.1%. Moreover, the growth in the assay on SK-MEL-5 melanoma is 43.4%; in the assay with UACC-62 melanoma it was 29.1%; in the assay with LOX IMVI melanoma, 60.8%; in the assay with SK-MEL-28 melanoma, 66.4%.

For `COc1cc(CNC(=O)CSc2nc3ccccc3c(=O)n2Cc2cc(OC)c(OC)c(OC)c2)cc(OC)c1OC`, the growth is 97.4% in the assay on HCT-15 colon; 108% in the assay with HT29 colon; 89.2% in the assay with SNB-75 CNS; 92.5% in the assay with SNB-19 CNS; 98% in the assay on U251 CNS; 97.4% in the assay with PC-3 prostate. Moreover, the growth was 93.7% with SK-MEL-5 melanoma, 86.8% in the assay on UACC-62 melanoma, 99.9% in the assay with LOX IMVI melanoma and 102% in the assay with SK-MEL-28 melanoma.

Turning to `COc1cc(C(=O)/C=C/c2cc(C(=O)c3cc(OC)c(OC)c(OC)c3)ccc2OC)ccc1N`, the growth with HCT-15 colon was -10.2% (active); with HT29 colon, -58.3% (active); in the assay on SNB-75 CNS it was 29.5%; in the assay on SNB-19 CNS it was -7.07% (active); in the assay on U251 CNS it was -79.9% (active); in the assay on PC-3 prostate, -20.6% (active). Further, the growth with SK-MEL-5 melanoma was -83.3% (active); in the assay with UACC-62 melanoma it was -79.8% (active); with LOX IMVI melanoma it was -78.8% (active); in the assay with SK-MEL-28 melanoma, -53.4% (active).

Consider `COC1=CC(c2ccc[nH]2)=N/C1=C\c1[nH]c(C)c(C(=O)CCCCC(=O)Nc2ccccc2)c1C`, for which the growth with HCT-15 colon was -3.38% (active); with HT29 colon it was -54.4% (active); with SNB-75 CNS, 46.8%; with SNB-19 CNS, 64.2%; with U251 CNS, 1.79% (active); with PC-3 prostate, -40.5% (active). Further, the growth in the assay with SK-MEL-5 melanoma is 84.7%; in the assay on UACC-62 melanoma it was 101%; in the assay with LOX IMVI melanoma, -71.8% (active); in the assay on SK-MEL-28 melanoma, 63.9%.

Consider `Oc1ccc(N=Cc2ccccc2)cc1`, for which the growth with HCT-15 colon was 82%; in the assay with HT29 colon, 105%; in the assay with SNB-75 CNS it was 105%; in the assay with SNB-19 CNS it was 98.8%; in the assay with U251 CNS it was 96.1%; with PC-3 prostate it was 68.3%. Further, the growth is 83.4% in the assay with SK-MEL-5 melanoma, 97.5% with UACC-62 melanoma, 95.3% in the assay with LOX IMVI melanoma and 113% in the assay on SK-MEL-28 melanoma.

`Cc1ccc(C2=NN(c3ccc(S(N)(=O)=O)cc3)C(c3cn(-c4ccccc4)nc3-c3ccccc3)C2)cc1` (stereo not given): the growth with HCT-15 colon was 74.3%; in the assay on HT29 colon, 46.3%; in the assay on SNB-75 CNS, 81.6%; in the assay with SNB-19 CNS, 87%; with U251 CNS, 77.4%; with PC-3 prostate, 32.3%. Also, the growth in the assay on SK-MEL-5 melanoma was 100%; with UACC-62 melanoma, 83.5%; in the assay on LOX IMVI melanoma, 91.2%; in the assay on SK-MEL-28 melanoma it was 116%.

Regarding `CCN1C(=O)N(CC)C2Nn3c(s/c(=C\c4cccc(F)c4)c3=O)=NC21` (stereo not given), the growth with HCT-15 colon is 56.6%; in the assay on HT29 colon, 39.1%; in the assay with SNB-75 CNS, 6.29% (active); with SNB-19 CNS, 80.7%; in the assay on U251 CNS, 73.2%; in the assay on PC-3 prostate it was 52.9%. Also, the growth with SK-MEL-5 melanoma is 42.6%; with UACC-62 melanoma, 67.7%; in the assay with LOX IMVI melanoma, 69.7%; with SK-MEL-28 melanoma it was 75.6%.
